In PubChem BioAssay (Tox21):
Active and inactive are the calls of the source. Calls follow the shape of the dose curve; as a rule, active = well fitted curve in the direction sought with a large enough effect in the repeat runs; inconclusive = weak or mixed curves; inactive = flat fitted curve, though single readings scatter.

Experiment: qHTS assay to test for compound auto fluorescence at 460 nm (blue) in HepG2 cells (AID 720687)
Details: autofluorescence 405/460 nm, 1 h; series mostly up to 91.3 µM
Source text: U.S. Tox21 Program National Center for Advancing Translational Sciences [NCATS] NIH Chemical Genomics Center [NCGC] U.S. Environmental Protection Agency [EPA] National Institutes of Environmental Health Sciences [NIEHS] National Toxicology Program [NTP] U.S. Food and Drug Administration [FDA] Tox21 Assay Overview: Compound auto fluorescence often interferes with screening of the compound library against various biological targets and signaling pathways. Some of these compounds may have fluorophoric properties. Such properties may interfere with the assay outputs resulting in false positives and/or negatives. To decrease such complications and ensure the compound activities are relevant in terms of biological response, the Tox21 10K compound library was screened for auto fluorescence. From the fluorophores used as reporter signals in our screening assays, the auto fluorescence equivalencies of compounds against three fluorophores have been evaluated: Triamterene, Fluorescein and Rose Bengal sodium for blue, green and red fluorescence, respectively. The fluorescence intensities were measured using Excitation/Emission wavelengths at 405/460nm, 485/535nm and 540/590nm for blue, green and red labels, respectively. This assay includes the blue fluorescence data.
Tox21 Assay Protocol Summary: 2,000 HepG2 cells in 5 uL of culture medium (MEM containing 10% FBS) per well were dispensed into black wall/clear bottom 1536-well plates using a Multidrop Combi Dispenser (ThermoFisher Scientific, Waltham, MA). The assay plates were incubated overnight at 37 C to allow cell attachment to the well bottom, followed by the transfer of 23 nL compound or DMSO vehicle by a pintool work station (Kalypsys , San Diego, CA). After the assay plates were incubated for 1 hr at 37 C and 5% CO2, fluorescence intensities in the assay plates were measured by an Envision (PerkinElmer, Shelton, CT) plate reader using three labels for measuring blue, green and red fluorescence at […] 460, 535 and 590 nm respectively.

Question: With c1cc(OCC2CO2)ccc1Cc1ccc(OCC2CO2)cc1 (stereo not given) as the compound, how does the outcome read?
Answer: inactive

Question: Which outcome does the source give for O=[N+]([O-])c1cccc2ccccc12 here?
Answer: inactive

Question: Which outcome does the source give for N[C@@H](Cc1ccc(N(CCCl)CCCl)cc1)C(=O)O here?
Answer: inactive

Question: Which outcome does the source give for COc1ccc(C(CN(C)C)C2(O)CCCCC2)cc1 (stereo not given) here?
Answer: inactive

Question: With O=C(NC(=O)c1c(F)cccc1F)Nc1ccc(Cl)cc1 as the compound, how does the outcome read?
Answer: inactive

Question: For Oc1cc(Cl)ccc1Cl, which outcome is on record?
Answer: inactive

Question: With COP(=S)(OC)Oc1cc(Cl)c(Cl)cc1Cl as the compound, how does the outcome read?
Answer: inactive

Question: Which outcome does the source give for Cc1cc(C)cc(C)c1 here?
Answer: inactive

Question: Which outcome does the source give for c1ccc(NNc2ccccc2)cc1 here?
Answer: inactive

Question: With C=CCc1ccc(OC)cc1 as the compound, how does the outcome read?
Answer: inactive

Question: Which outcome does the source give for Nc1ccncc1 here?
Answer: inactive

Question: For O=C(O)C(F)(F)C(F)(F)C(F)(F)C(F)(F)C(F)(F)C(F)(F)C(F)(F)F, which outcome is on record?
Answer: inactive

Question: For O=[N+]([O-])c1c(Cl)c(Cl)c(Cl)c(Cl)c1Cl, which outcome is on record?
Answer: inactive

Question: With C=CC(=O)OCCO as the compound, how does the outcome read?
Answer: inactive

Question: For C#C[C@]1(O)CC[C@H]2[C@@H]3CCC4=CC(=O)CC[C@]4(C)[C@H]3CC[C@@]21C, which outcome is on record?
Answer: inactive

Question: For CC(C)N(C(=O)SCC(Cl)=C(Cl)Cl)C(C)C, which outcome is on record?
Answer: inactive

Question: Which outcome does the source give for O=C1C=CC(=O)C=C1 here?
Answer: inactive

Question: For C=CCc1ccc2c(c1)OCO2, which outcome is on record?
Answer: inactive

Question: Which outcome does the source give for CCOC(=S)S here?
Answer: inactive

Question: Which outcome does the source give for COc1ccc(C=O)cc1 here?
Answer: inactive

Question: Which outcome does the source give for Cc1c(COC(=O)[C@@H]2[C@H](/C=C(\Cl)C(F)(F)F)C2(C)C)cccc1-c1ccccc1 here?
Answer: inactive

Question: With S=C1NCCN1 as the compound, how does the outcome read?
Answer: inactive

Question: With NNC(N)=S as the compound, how does the outcome read?
Answer: inactive

Question: For Oc1c(Cl)c(Cl)c(Cl)c(Cl)c1Cl, which outcome is on record?
Answer: inactive

Question: Which outcome does the source give for O=C(O)CC[N+](=O)[O-] here?
Answer: inactive

Question: For C[C@]12CCC(=O)C[C@@H]1CC[C@@H]1[C@@H]2CC[C@]2(C)[C@@H](O)CC[C@@H]12, which outcome is on record?
Answer: inactive

Question: For CCCCNC(=O)n1c(NC(=O)OC)nc2ccccc21, which outcome is on record?
Answer: inactive

Question: For CCCCC(CC)COC(=O)Cl (stereo not given), which outcome is on record?
Answer: inactive

Question: With COP(=O)(OC)OC as the compound, how does the outcome read?
Answer: inactive

Question: For COP(=S)(OC)Oc1ccc([N+](=O)[O-])cc1, which outcome is on record?
Answer: inactive

Question: With c1ccc(N=Nc2ccccc2)cc1 as the compound, how does the outcome read?
Answer: inactive

Question: Which outcome does the source give for O=Cc1ccco1 here?
Answer: inactive

Question: With Cc1ccc2c(c1N)C(=O)c1ccccc1C2=O as the compound, how does the outcome read?
Answer: inactive

Question: For Brc1ccc(Oc2cc(Br)c(Br)cc2Br)c(Br)c1, which outcome is on record?
Answer: inactive

Question: Which outcome does the source give for Oc1cc(Cl)ccc1Oc1ccc(Cl)cc1Cl here?
Answer: inactive

Question: For CCOc1cc(C=O)ccc1O, which outcome is on record?
Answer: inactive

Question: For Oc1ccc(-c2ccccc2)cc1, which outcome is on record?
Answer: inactive

Question: With CCCCCCCCOC(=O)c1ccccc1C(=O)OCCCCCCCC as the compound, how does the outcome read?
Answer: inactive

Question: With CCC(C)c1ccc(O)cc1 (stereo not given) as the compound, how does the outcome read?
Answer: inactive

Question: With CCCCCc1cc(O)cc(O)c1 as the compound, how does the outcome read?
Answer: inactive
